We go through eight compounds from PubChem BioAssay (NCI).

Holding throughout (test): NCI-60 one-dose screen, 48 h (100 = growth as untreated, 0 = no growth, -100 = all killed)
For one test, the system named is SK-MEL-2 melanoma. Conditions: 10 µM unless noted.
A further test has as its system EKVX NSCLC. The settings on record: 10 µM unless noted.
The subject of the next test is SN12C renal. Conditions: 10 µM unless noted.
A further test has as its system UO-31 renal. The settings on record: 10 µM unless noted.
Another test concerns TK-10 renal. The settings on record: 10 µM unless noted.
Another test deals with ACHN renal. Conditions: 10 µM unless noted.
In a further test the test system is CAKI-1 renal. Conditions: 10 µM unless noted.
Another test deals with A498 renal. Conditions: 10 µM.
In the next test the test system is HL-60(TB) leukemia. Conditions: 10 µM unless noted.
The next test concerns CCRF-CEM leukemia. The settings on record: 10 µM unless noted.
The next test relates to MOLT-4 leukemia. The settings on record: 10 µM unless noted.
In a further test the test system is SR leukemia. The settings on record: 10 µM unless noted.
For a further test, the system named is OVCAR-8 ovarian. Conditions: 10 µM unless noted.
Another test concerns OVCAR-5 ovarian. The settings on record: 10 µM unless noted.
In another test the test system is OVCAR-4 ovarian. The settings on record: 10 µM unless noted.
The next test relates to SK-OV-3 ovarian. The settings on record: 10 µM unless noted.
Another test deals with IGROV1 ovarian. Conditions: 10 µM unless noted.
A further test concerns OVCAR-3 ovarian. Conditions: 10 µM unless noted.
For another test, the system named is HS 578T breast. Conditions: 10 µM unless noted.
For the next test, the system named is RPMI-8226 leukemia. The settings on record: 10 µM unless noted.

About 83,000 compounds went through this panel and 20% of them were active in at least one assay; those are over-represented in the sample as a whole.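 Cells were grown in 96-well plates and exposed to the test compound at a single concentration for 48 hours; results are reported as percent growth, with values below 10 considered active.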 A number with no mark means an inactive call. The source made the active and inactive calls.

As to `C#C[C@]1(OC(=O)CCCCCC)CC[C@H]2[C@@H]3CCC4=CC(=O)CC[C@@H]4[C@H]3CC[C@@]21C`, the growth in the test with SK-MEL-2 melanoma is 55.1%; in the test with EKVX NSCLC, 55.6%; in the test on SN12C renal, 47.3%; in the test with UO-31 renal, 54.7%; with TK-10 renal, 54.7%; with ACHN renal, 54.2%. Moreover, the growth is 56.1% with CAKI-1 renal; 80.5% in the test on A498 renal; 4.53% (active) in the test with HL-60(TB) leukemia; 41.2% with CCRF-CEM leukemia; 26.1% in the test on MOLT-4 leukemia; 17.5% with SR leukemia. For the same compound, the growth with OVCAR-8 ovarian is 51.9%; in the test on OVCAR-5 ovarian, 65.4%; in the test on OVCAR-4 ovarian, 53.6%; with SK-OV-3 ovarian it was 55.1%; with IGROV1 ovarian, 42.5%; in the test on OVCAR-3 ovarian, 73%. The growth in the test on HS 578T breast was 72%.

Turning to `COc1ccc(N(CC(=O)NCCC[Te]c2ccccc2)C(=O)CNC(=O)OC(C)(C)C)cc1`, the growth was 80% in the test on SK-MEL-2 melanoma; -5.01% (active) in the test on EKVX NSCLC; 18.7% in the test on SN12C renal; -3.8% (active) with UO-31 renal; 76.1% in the test with TK-10 renal; 83.9% with ACHN renal. In addition, the growth was 70.4% in the test with CAKI-1 renal; -16% (active) in the test on A498 renal; 3.6% (active) in the test on HL-60(TB) leukemia; 14% in the test on CCRF-CEM leukemia; 12.1% in the test on MOLT-4 leukemia; 12.7% in the test on SR leukemia. The growth in the test on OVCAR-5 ovarian was 22%; in the test with OVCAR-4 ovarian it was 118%; in the test on SK-OV-3 ovarian it was -7.96% (active); in the test on IGROV1 ovarian it was 4.89% (active); in the test with OVCAR-3 ovarian, 103%.

Take `c1ccc(COc2ccc3[nH]cc(CCN(Cc4ccccc4)Cc4ccccc4)c3c2)cc1`: the growth in the test with SK-MEL-2 melanoma is 93.6%; in the test on EKVX NSCLC it was 82.8%; with SN12C renal, 86.3%; in the test with UO-31 renal, 60.3%; in the test on TK-10 renal, 109%; in the test on ACHN renal, 97.1%. In addition, the growth with CAKI-1 renal is 71.8%; in the test on A498 renal, 105%; in the test on HL-60(TB) leukemia, 91.8%; in the test on CCRF-CEM leukemia, 73.8%; with MOLT-4 leukemia, 70.7%; in the test with SR leukemia, 69.5%. For the same compound, the growth with OVCAR-8 ovarian was 98.1%; in the test on OVCAR-4 ovarian, 95.4%; with SK-OV-3 ovarian it was 91.2%; in the test with IGROV1 ovarian, 90.7%; in the test with OVCAR-3 ovarian it was 96.7%; with HS 578T breast, 99.5%.

Consider `CN1C(=O)N[C@H]2[C@@H]3NC(=O)c4ccc(Br)n4[C@@H]3C[C@]21O`, for which the growth in the test with SK-MEL-2 melanoma is -55.5% (active); in the test on EKVX NSCLC it was -17.4% (active); in the test with SN12C renal it was -14.1% (active); with UO-31 renal, 9.15% (active); in the test on TK-10 renal, -16.7% (active); in the test on ACHN renal, -24.6% (active). Moreover, the growth with CAKI-1 renal is 6.74% (active); with A498 renal, -47.8% (active); with HL-60(TB) leukemia, -20% (active); in the test on CCRF-CEM leukemia, -15% (active); in the test with MOLT-4 leukemia, -9.97% (active); with RPMI-8226 leukemia, -23.2% (active). For the same compound, the growth was -12.4% (active) in the test with OVCAR-8 ovarian; -2.49% (active) in the test on OVCAR-5 ovarian; -13.9% (active) with OVCAR-4 ovarian; -2.3% (active) in the test with SK-OV-3 ovarian; -13.9% (active) with IGROV1 ovarian; -28.7% (active) in the test on OVCAR-3 ovarian.

Regarding `CC(C)CCC(=O)O[C@H]1CC[C@H]2[C@@H]3CCC4=CC(=O)CC[C@]4(C)[C@H]3CC[C@]12C`, the growth is 115% with SK-MEL-2 melanoma; 73.9% in the test with EKVX NSCLC; 107% in the test on SN12C renal; 82.1% in the test on UO-31 renal; 100% with TK-10 renal; 98.5% in the test with ACHN renal. Moreover, the growth with CAKI-1 renal was 88.5%; in the test on A498 renal it was 77.2%; in the test with HL-60(TB) leukemia it was 108%; in the test with CCRF-CEM leukemia it was 104%; in the test with MOLT-4 leukemia, 96%; in the test on SR leukemia, 90.7%. The growth was 93% with OVCAR-5 ovarian; 103% with OVCAR-4 ovarian; 128% in the test on SK-OV-3 ovarian; 96.3% in the test with IGROV1 ovarian; 97.9% in the test with OVCAR-3 ovarian; 86.9% in the test with HS 578T breast.

For `CCCCN(CCCC)P(=O)(Oc1ccccc1)Oc1ccccc1`, the growth in the test on SK-MEL-2 melanoma was 43.4%; with EKVX NSCLC, 59%; in the test on SN12C renal it was 59.9%; in the test with UO-31 renal, 42.2%; with TK-10 renal it was 78.5%; with ACHN renal, 80.8%. The growth with CAKI-1 renal was 32.4%; in the test with A498 renal, 93.8%; in the test on HL-60(TB) leukemia it was 32.5%; in the test with CCRF-CEM leukemia, 61.9%; in the test with MOLT-4 leukemia, 39.4%; in the test with RPMI-8226 leukemia, 54.4%. The growth in the test with OVCAR-8 ovarian was 84.1%; in the test on OVCAR-5 ovarian, 94.1%; with OVCAR-4 ovarian, 51.5%; with SK-OV-3 ovarian, 66.7%; in the test with IGROV1 ovarian, 57.3%; with OVCAR-3 ovarian, 87.2%. The growth in the test on HS 578T breast is 85.3%.

As for `Cc1ccc2c(C(C[N+](=O)[O-])c3cccs3)c(-c3ccccc3)[nH]c2c1` (centres undefined), the growth in the test with SK-MEL-2 melanoma was 20.7%; with EKVX NSCLC, 35.9%; in the test on SN12C renal, 32%; with UO-31 renal, 34.8%; with TK-10 renal it was 64.7%; with ACHN renal, 33.8%. The growth in the test on CAKI-1 renal is 2.76% (active); in the test with A498 renal it was -19.6% (active); in the test with HL-60(TB) leukemia, 0.431% (active); with CCRF-CEM leukemia, 15%; in the test with MOLT-4 leukemia it was 16.2%; in the test on RPMI-8226 leukemia, 11.8%. Also, the growth with OVCAR-8 ovarian is 33%; in the test on OVCAR-5 ovarian, 58.8%; in the test with OVCAR-4 ovarian, 38%; in the test on SK-OV-3 ovarian, 22.7%; with IGROV1 ovarian it was 31.4%; in the test with OVCAR-3 ovarian, 10.2%.

On to `C=CCn1cc(C=C2C(=O)N(C)C(=O)N(C)C2=O)c2ccccc21`, for which the growth in the test on SK-MEL-2 melanoma was 102%; in the test on EKVX NSCLC it was 84.4%; in the test with SN12C renal, 102%; in the test with UO-31 renal it was 78.2%; in the test with TK-10 renal it was 120%; in the test on ACHN renal it was 98.9%. For the same compound, the growth in the test on CAKI-1 renal is 90.3%; with A498 renal it was -90.6% (active); in the test on HL-60(TB) leukemia, 121%; in the test with CCRF-CEM leukemia, 87.9%; in the test with MOLT-4 leukemia, 97.6%; in the test on OVCAR-5 ovarian, 14.9%. Moreover, the growth was 97.6% with OVCAR-4 ovarian; 87.4% with SK-OV-3 ovarian; 95.6% in the test with IGROV1 ovarian; 96.1% in the test on OVCAR-3 ovarian; 76% in the test with HS 578T breast.
